Source: PubChem (National Center for Advancing Translational Sciences (NCATS))
D1 agonist: Allosteric Agonists of the Human D1 Dopamine Receptor: qHTS; D(1A) dopamine receptor (Homo sapiens), P21728; hit rate 1% among 360,000; HEK293 T-REx D1 cells, calcium flux, agonist mode; activation, % at 2 µM; AID 504660, 2011
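Inducible HEK293 T-REx D1 cells, force-coupled to calcium signalling, were plated at 4000 cells/well with tetracycline and held overnight at 30 C. After no-wash calcium dye loading, compound-evoked calcium rise over 180 s flagged agonists.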
TRHR PAM: qHTS for Small Molecule Agonists and Allosteric Enhancers of Human TRH Receptor: Primary Screen for Enhancers; Thyrotropin-releasing hormone receptor (Homo sapiens), P34981; enhancement, % at 2 µM; TRHR cells, fluo-8 calcium fluorescence, EC20 TRH enhancement; hit rate 0.66% among 360,000; AID 493056, 2011; in the data active = enhancement above about 30%
Target sequence (P34981 whole entry, looked up): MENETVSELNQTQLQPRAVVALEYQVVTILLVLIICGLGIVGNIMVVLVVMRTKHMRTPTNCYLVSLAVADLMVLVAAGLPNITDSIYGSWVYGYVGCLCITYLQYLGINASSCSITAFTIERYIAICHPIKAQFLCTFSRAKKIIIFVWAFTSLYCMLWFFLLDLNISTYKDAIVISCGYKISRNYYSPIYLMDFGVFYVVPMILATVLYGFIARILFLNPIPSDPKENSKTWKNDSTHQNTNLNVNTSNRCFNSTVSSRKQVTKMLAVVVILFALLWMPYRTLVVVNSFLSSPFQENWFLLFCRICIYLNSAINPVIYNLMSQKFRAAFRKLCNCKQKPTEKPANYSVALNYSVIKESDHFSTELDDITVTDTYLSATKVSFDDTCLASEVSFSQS
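TRHR-expressing cells loaded with fluo-8 calcium dye were read kinetically (ex 480/em 530) during compound addition, then stimulated with an EC20 of TRH (10 nM final). Enhancement of the Gq-mediated intracellular calcium response was scored.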
TRHR agonist: qHTS for Small Molecule Agonists and Allosteric Enhancers of Human TRH Receptor: Primary Screen for Agonists | Thyrotropin-releasing hormone receptor (Homo sapiens), P34981 | TRHR cells, calcium flux fluo-8, FDSS agonist mode | activation, % at 2 µM | hit rate 0.18% among 360,000
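In this calcium-flux screen, cells bearing human TRHR are dye-loaded with fluo-8, baselined for 10 cycles, then exposed to library compounds; positive kinetic calcium responses during the agonist phase mark hits, with TRH as control.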
D1 potentiator: Potentiators of Human D1 Dopamine Receptor: qHTS | potentiation, % at 10 µM | AID 504651, 2011 | hit rate 0.036% among 360,000 | HEK293 TREx D1 cells, calcium flux, dopamine EC20 potentiation; in the data active = potentiation above about 30%
D1 antagonist: Antagonist of Human D 1 Dopamine Receptor: qHTS; AID 504652, 2011; HEK293 TREx D1 cells, calcium flux, dopamine EC80; hits give low values; hit rate 3.2% among 360,000; D(1A) dopamine receptor (Homo sapiens), P21728; activity change, negative = inhibition, % at 10 µM; in the data active = activity change below about -30%
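Inducible Hek293 Trex D1 cells (tetracycline, overnight, 30 C). Calcium dye 30–90 min RT. Antagonist mode: EC80 dopamine added after 180 s compound read.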
Hits are given with their value; – = inactive; · = no result given. In the library only some 4.7% were active in any assay of this set; here they are far more common. Rule as the data show it, unless noted: active = activation above about 30%; inactive = the rest.

SMILES	D1 agonist	TRHR PAM	TRHR agonist	D1 potentiator	D1 antagonist
Cc1[nH]c2ccc(-c3n[nH]c(=S)n3Cc3ccccc3)cc2c1C	–	–	–	–	-32
CC(C)CCn1c(=O)c2sccc2n2c(CCCC(=O)N3CCC(N4CCCCC4)CC3)nnc12	–	–	–	–	-45
OCCOc1ccc(CN2CCCC(N3CCN(c4ccc(F)cc4)CC3)C2)cc1 (stereo not drawn)	–	–	–	–	-42.9
CC1Oc2ccccc2C=C1/C=N/NC(=O)c1ccccc1O (stereo not drawn)	–	–	–	–	-40
COc1cccc(-c2noc(-c3ccc(Br)o3)n2)c1	–	–	–	–	–
C#CCNC(=O)c1ccc(OCc2ccccc2)cc1Cl	–	–	–	–	–
Cc1ccc(-c2c(CN3CCN(c4cc(C)ccc4C)CC3)csc2C)cc1	–	–	–	–	–
COc1cccc(OCc2cc(=O)n3cc(C)sc3n2)c1	–	–	–	–	–
O=C(Cc1ccccc1)N/N=C/c1ccc(-c2ccc([N+](=O)[O-])cc2)o1	–	–	–	–	-54
COc1cccc(CN(Cc2ccco2)C(c2ccc(F)cc2)c2nnnn2C(C)(C)C)c1 (stereo not drawn)	–	–	–	–	-34
CC(C)(C)OC(=O)N1CCC(c2c(C(=O)NCC3CCN(C4CCCC4)C3)cnn2-c2ccccc2)CC1 (stereo not drawn)	–	–	–	–	–
Nc1ccn(CC(=O)N[C@H](CO)Cc2c[nH]c3ccccc23)c(=O)n1	–	–	–	–	-34.0
CC1OC23CCCCC2C(C#N)(C(=N)O3)C1(C#N)C#N (stereo not drawn)	–	–	–	–	-43.3
CCCCC[C@]12Cc3ccccc3C(O1)c1c(cc(C)oc1=O)O2	–	–	–	–	–
O=C(/C=C/c1ccc2c(c1)OCO2)NCCSCc1c(Cl)cccc1Cl	42	–	–	–	-32
Cc1ccccc1OCCNc1cc(N2CCN(CCO)CC2)ccc1[N+](=O)[O-]	33	–	–	–	–
Cc1nc(N)c(Cc2ccccc2F)c(N)n1	–	–	–	–	-35
CC(OC(=O)c1ccc(S(=O)(=O)N(C)C)cc1)C(=O)Nc1ccc(Cl)cn1 (stereo not drawn)	–	–	–	–	-60
COc1cc(-c2noc(C)c2/C=C/c2ccc(OC(C)=O)cc2)cc(OC)c1OC	–	–	–	–	–
CCCOC(=O)CCCCCCCCC(O)CN1CCCCC1 (stereo not drawn)	54.4	–	–	–	-56.0
CCCOc1ccc(/C=C2\SC(=S)N(CC3CCCO3)C2=O)cc1 (stereo not drawn)	–	–	–	–	–
CC(C)(C)c1ccc(-c2c(C#N)c(N)nc3c2CCCC3)s1	–	–	–	–	–
COc1ccc(CCN(C)C2CCCN(S(=O)(=O)c3ccccc3F)C2)cc1OC (stereo not drawn)	–	–	–	–	-32
COc1ccc(C(=O)O)cc1NC(=S)NC(=O)/C=C/c1ccc(C(C)C)cc1	–	32.2	–	–	–
CCCCN1C(=O)/C(=C/C=C2\SCCN2C)SC1=S	94	–	–	–	-39
SMILES	D1 agonist	TRHR PAM	TRHR agonist	D1 potentiator	D1 antagonist
O=C(c1ccco1)n1nc(-c2ccccc2)nc1SCc1ccccc1	–	–	–	–	–
O=C(Nc1nnc(-c2ccc3c(c2)CCCC3)o1)c1ccc(Cl)cc1Cl	36	–	–	–	–
CCOC(=O)c1sc2nc(C)nc(NCc3ccc(F)cc3)c2c1C	–	–	–	–	–
Cc1nn(CC(=O)OCC(=O)NC(C)c2ccccc2)c(C)c1[N+](=O)[O-] (stereo not drawn)	–	–	–	–	-34
CC(=O)NC(c1ccco1)c1cc(Cl)c2ccc(N3CCCCC3)nc2c1O (stereo not drawn)	–	–	–	–	–
CC1CC(C)CN(CCCNC(=O)c2cc3c(=O)[nH]c4ccccc4c3n2C)C1 (stereo not drawn)	–	–	–	–	–
